CYP2C9 inhib – blocks human cytochrome P450 2C9; inhibition, % at 5 µM; CYP2C9 Supersomes, luciferin-H conversion, luminescence; AID 777; 20% of 96,000 active; P11712;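 active means blocking of liver enzyme CYP2C9 beyond about 50% at 5 µM, limit read from the data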
CYP2C19 activ – cytochrome P450 2C19 (human) activation. 96,000 tested, under 10 active. activation factor at 5 µM. P33261. recombinant CYP2C19, luciferin-H EGE luminescence; hits give high values; 0 = fully inhibited enzyme, 1 = untreated enzyme. AID 1025;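 active means activation factor of at least 2 at 5 µM in the primary screen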;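 further: 0 = wells with 2.5 mM tranylcypromine and 1 = vehicle-only wells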
CYP2C19 inhib – human CYP2C19 inhibition | inhibition, % at 5 µM | P33261 | AID 778 | CYP2C19 Supersomes, luciferin-H EGE luminescence, 30 min | 21% of 96,000 active;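 active means CYP2C19 inhibition above a set limit at 5 µM in the primary screen, cut at about 50% in these data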;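 further: plate controls were negative control wells for no effect and 2.5 mM tranylcypromine positive control for full effect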
CYP2C9 act – CYP2C9 (human) activation; recombinant CYP2C9, luciferin-H conversion, luminescence; hits give high values; factor 1 = untreated enzyme, 0 = blocked; activation factor at 5 µM; 1.4% of 96,000 active; AID 1024;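 active means activation factor of 2 or more for CYP2C9 at a 5 µM dose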;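 further: 0 = sulfaphenazole-blocked wells and 1 = vehicle-only wells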
EphB4 ephrin blk – antagonists of human EphB4-ephrin-B2 interaction. EphB4 LBD / TNYL-RAW-Alexa532 peptide, fluorescence polarization. inhibition, % at 7 µM. 0.15% of 97,000 active;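 active means inhibition above the screen-wide mean inhibition plus 3 SD, cut at about 15% in these data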;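 further: 0% = DMSO wells and 100% = excess unlabeled TNYL-RAW peptide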
Active calls of the source: *; nt = no result shown. Only some compounds are listed: those with a hit (about 27% of all), similar ones and a draw of the others.

SMILES	CYP2C9 inhib	CYP2C19 activ	CYP2C19 inhib	CYP2C9 act	EphB4 ephrin blk
CCCCn1c(=O)nc2n(-c3ccccc3)c3ccccc3cc-2c1=O	5	0.9	15	0.9	-4
COc1ccc(-c2c(C)n([O-])c3c([n+]2=O)CCCC3)c(OC)c1	31	0.9	14	0.7	3
CCOC(=O)N1CCC(Nc2cc(C)nc3c(-c4ccccc4OC)c(C)nn23)CC1	79*	0.2	84*	0.2	nt
COc1cc(S(=O)(=O)NCC2OCCc3ccccc32)ccc1-n1cnnn1 (stereo not given)	53*	0.1	91*	0.5	0
Cc1cc2ccccc2n1CCNC(=O)C1CCCCC1	38	0.3	68*	0.6	5
CO/N=C(\Cn1ncc(N2CCCC2)c(Br)c1=O)c1ccc(Cl)cc1	86*	0.1	89*	0.1	2
Cc1cc(-c2n[nH]c(=S)o2)c(C)n1-c1ccccc1	25	0.9	6	0.8	2
CC(C)NC(=O)NC1C2CC3CC(C2)CC1C3 (stereo not given)	-10	0.8	21	1.1	-8
COC(=O)COc1ccc(S(=O)(=O)Nc2cc(OC)ccc2OC)cc1	-86	0	99*	1.9	-4
c1ccc(Oc2cccc(OCCCCSc3ncccn3)c2)cc1	51*	0.6	38	0.5	4
Cn1nc(-c2ccccc2)c(C(O)c2ccc(Cl)cc2)c1Cl (stereo not given)	88*	0	95*	0.1	3
CCc1nnc(NC(=O)CSc2nccn2-c2cc(C)cc(C)c2)s1	58*	0.9	13	0.4	4
CCOCCCNS(=O)(=O)c1ccc2c(c1)CCN2C(C)=O	-1	1.1	-9	1	7
O=C1C2CC=C(Cl)CC2C(=O)N1CNc1ccccn1 (stereo not given)	-38	1	-2	1.4	-3
CCOc1cc(CNc2ccc(O)cc2)cc(Br)c1OCc1ccccc1F	-14	0.7	34	1.1	4
CCOC(=O)C1=C(c2ccccc2)NC(SCC(=O)Nc2ccc(C)cc2)=C(C#N)C1c1ccco1 (stereo not given)	65*	1	4	0.4	3
O=S(=O)(NCC1CCCO1)c1ccc(Cl)c(C(F)(F)F)c1 (stereo not given)	-290	0.3	66*	3.9*	-4
O=C(Oc1c(CN2CCOCC2)cc(Cl)c2cccnc12)c1ccc(F)cc1	62*	0.7	34	0.4	4
O=C(CC(c1ccccc1)c1cc(Br)ccc1O)NCc1ccco1 (stereo not given)	99*	0	99*	0	-5
COc1ccc(N2C(=O)CC(NCc3cccs3)C2=O)cc1 (stereo not given)	-6	0.9	7	1.1	-5
CCn1c(SCC(=O)Nc2sc(C)c(C)c2C#N)nnc1C(C)C	91*	0	98*	0.1	-2
N#CC1=C(N)C(C#N)(C#N)C(c2cccnc2)C2CCCC=C12 (stereo not given)	30	0.9	11	0.7	-2
COc1ccc(C)cc1-n1nnnc1SCc1cn2ccsc2n1	40	0.1	87*	0.6	6
N#Cc1cccc(-c2nnc(SCc3ccccc3C#N)o2)c1	-14	0.7	27	1.1	-5
CC(=O)c1c(C)[nH]c2ccccc2c1=O	-40	1.1	-15	1.4	7
SMILES	CYP2C9 inhib	CYP2C19 activ	CYP2C19 inhib	CYP2C9 act	EphB4 ephrin blk
CCOc1cc(-c2c(C#N)c(N)nc3c2CCCC3)ccc1O	36	0.4	61*	0.6	nt
C/C(N)=C(/C#N)C(=O)CSc1nnc(Nc2ccccc2C)s1	45	0.4	60*	0.6	2
O=C(CN(Cc1ccc(F)cc1)C(=O)CCC(=O)Nc1ccccn1)NCc1ccco1	31	0.7	31	0.7	-4
COc1cccc(-c2noc(CCC(=O)NC3CCCCC3)n2)c1	-54	0.9	8	1.5	-8
COc1cccc(CNC(=O)CSCc2cnn(-c3ccccc3)c2-n2cccc2)c1	94*	0.1	92*	0.1	1
Cc1cc(C)cc(-n2nnc(C(=O)NCc3ccc(Cl)cc3)c2N)c1	-15	0.9	6	1.2	2
COc1ccc(C(OC(=O)c2ccco2)C(=O)NCc2ccc(C)cc2)cc1 (stereo not given)	14	1.1	-7	0.9	5
CCOc1ccccc1NC(=O)CSc1c(C)n[nH]c1C	-31	1	-2	1.3	0
CCCCOc1ccccc1C(=O)NCC(=O)O	-1	1	-3	1	nt
O=C(CSc1ncccn1)NCc1ccccc1Cl	-23	0.3	75*	1.2	-2
CCOc1ccc(Cn2c(C)nc([N+](=O)[O-])c2SCC(O)CCl)cc1[N+](=O)[O-] (stereo not given)	61*	0.2	76*	0.4	-2
N#Cc1c(NC(=O)CSc2n[nH]c(Cc3ccccc3)n2)oc(-c2ccccc2)c1-c1ccccc1	99*	0.1	91*	0	8
Cc1ccc(N(CC(=O)Nc2ccc(C)cc2C)S(=O)(=O)N2CCCC2)cc1	80*	0.8	20	0.2	1
Cc1cc(C(=O)N2CCN(c3ncccn3)CC2)sc1-c1ccccc1	nt	nt	nt	nt	-2
Cc1cccc(C(=O)c2cnc3ccccc3c2-c2ccccc2)c1	25	0.9	13	0.7	0
CCn1c(C)c(C(C)=O)c(N2CCN(c3cccc(Cl)c3)CC2)nc1=S	37	0.8	18	0.6	-7
CCC(=O)OC1CC(C)N(C(=O)c2ccccc2)c2ccc(C)cc21 (stereo not given)	11	0.8	25	0.9	-1
C=CCn1c(SCc2nc3c(c(=O)[nH]c(=O)n3CCCC)n2CCC)nnc1-c1ccccc1	84*	0.6	44	0.2	5
O=C1CSC(c2nn(-c3ccccc3)cc2-c2cc3ccccc3oc2=O)N1Cc1ccco1 (stereo not given)	84*	0.4	55*	0.2	-5
O=C(O)c1ccc(CSc2nnc(-c3ccncc3)n2CC2CCCO2)cc1 (stereo not given)	31	0.7	27	0.7	1
CN1c2ccccc2C(O)=C(C(=S)Nc2ccccc2)S1(=O)=O	82*	1	1	0.2	-1
COC(=O)Cn1cc(C(=O)OC)cc(Br)c1=O	13	0.6	39	0.9	-3
COc1ccc(C2CC(C(F)(F)F)n3ncc(C(=O)O)c3N2)cc1OC (stereo not given)	-19	1.2	-23	1.2	-2
Cc1ccc(CSc2nc3c(cc2C#N)CCC3)cc1	-4	1.1	-15	1	10
O=C(NCc1cccc(C(F)(F)F)c1)C1CC(c2c(Cl)cccc2Cl)=NO1 (stereo not given)	43	0.2	78*	0.6	-2
COc1cc(NC(=O)Nc2ccccc2OC)c(OC)cc1NC(=O)CN1CCCCC1	14	1	-4	0.9	0
CCOC(=O)c1cc(NC(=O)c2c(C)noc2C)cc(C(=O)OCC)c1	75*	0.9	10	0.3	0
